Measurements from PubChem BioAssay (NCI).
Where “and” joins values, the source holds several entries; their conditions need not be identical. Equal entries are not always repeated. About 83,000 compounds went through this panel and 20% of them were active in at least one assay; those are over-represented in the sample as a whole.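 Cells were grown in 96-well plates and exposed to the test compound at a single concentration for 48 hours; results are reported as percent growth, with values below 10 considered active.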

Columns and labels:
Test in all cases: NCI-60 one-dose screen, 48 h (100 = growth as untreated, 0 = no growth, -100 = all killed)
Settings in all cases: 10 µM unless noted
HCT-15 colon = test system: HCT-15 colon
HT29 colon = test system: HT29 colon
SNB-75 CNS = test system: SNB-75 CNS
U251 CNS = test system: U251 CNS
PC-3 prostate = test system: PC-3 prostate
SK-MEL-5 melanoma = test system: SK-MEL-5 melanoma
UACC-62 melanoma = test system: UACC-62 melanoma
LOX IMVI melanoma = test system: LOX IMVI melanoma
SK-MEL-28 melanoma = test system: SK-MEL-28 melanoma
SNB-19 CNS = test system: SNB-19 CNS

Measured: growth

Cc1ccc2cccc([N+](=O)[O-])c2n1
inactive: HCT-15 colon 105% and 96.9% | HT29 colon 99% and 96% | SNB-75 CNS 106% and 79.5% | U251 CNS 105% and 103% | PC-3 prostate 99.7% and 102% | SK-MEL-5 melanoma 99.1% and 105% | UACC-62 melanoma 102% | LOX IMVI melanoma 100% and 94.8% | SK-MEL-28 melanoma 109% and 111%

CC(=O)Nc1ccc2oc(=O)ccc2c1
inactive: HT29 colon 106% | SNB-75 CNS 89% | SNB-19 CNS 102% | U251 CNS 108% | PC-3 prostate 100% | SK-MEL-5 melanoma 97.8% | UACC-62 melanoma 93.9% | LOX IMVI melanoma 99.7% | SK-MEL-28 melanoma 115%

CCN(CC)CCO/N=C1\CC(c2ccc(OC)c(OC)c2)Oc2ccccc21 (centres undefined)
inactive: HT29 colon 74.8% | SNB-75 CNS 68% | SNB-19 CNS 98.5% | U251 CNS 93.6% | PC-3 prostate 83% | SK-MEL-5 melanoma 93.4% | UACC-62 melanoma 107% | SK-MEL-28 melanoma 107%

CC(=O)Nc1cscc1NC(C)=O
inactive: HT29 colon 96.2% | SNB-75 CNS 93.2% | SNB-19 CNS 92.6% | U251 CNS 98.9% | PC-3 prostate 103% | SK-MEL-5 melanoma 99.3% | UACC-62 melanoma 93.7% | LOX IMVI melanoma 98.6% | SK-MEL-28 melanoma 104%

O=C1Cc2ccccc2C(=O)N1
inactive: HT29 colon 88.9% | SNB-75 CNS 96.1% | SNB-19 CNS 106% | U251 CNS 86.1% | PC-3 prostate 95.2% | SK-MEL-5 melanoma 106% | UACC-62 melanoma 92.2% | SK-MEL-28 melanoma 106%

O=C(O)c1cccc(Br)c1
inactive: HT29 colon 101% and 94.4% | SNB-75 CNS 91.5% and 99.7% | SNB-19 CNS 108% and 105% | U251 CNS 103% and 90.7% | PC-3 prostate 95% and 97.6% | SK-MEL-5 melanoma 104% and 109% | UACC-62 melanoma 103% and 102% | LOX IMVI melanoma 95.8% and 99.3% | SK-MEL-28 melanoma 112% and 115%

Cc1cnc(N)s1
inactive: HT29 colon 100% | SNB-75 CNS 71.5% | SNB-19 CNS 91.4% | U251 CNS 95.5% | PC-3 prostate 88.9% | SK-MEL-5 melanoma 97.5% | UACC-62 melanoma 90.7% | LOX IMVI melanoma 98.6% | SK-MEL-28 melanoma 99.1%

O=[N+]([O-])c1ccc(N/N=C/C2CCCCCC2)c([N+](=O)[O-])c1
inactive: HT29 colon 100% | SNB-75 CNS 117% | SNB-19 CNS 102% | U251 CNS 96.8% | PC-3 prostate 79.7% | SK-MEL-5 melanoma 96.9% | UACC-62 melanoma 81% | LOX IMVI melanoma 89.2% | SK-MEL-28 melanoma 99.7%

O=c1[nH]c(=O)n(C2OC(CO)C(O)C2O)cc1I (centres undefined)
inactive: HT29 colon 96.9% | SNB-75 CNS 91.6% and 87.6% | SNB-19 CNS 108% and 107% | U251 CNS 99.1% and 111% | PC-3 prostate 87.4% and 91.9% | SK-MEL-5 melanoma 101% and 113% | UACC-62 melanoma 102% and 103% | LOX IMVI melanoma 98.9% and 92.4% | SK-MEL-28 melanoma 106% and 110%

Cc1nc2c(=O)[nH]c(=S)[nH]c2[nH]c1=O
inactive: HT29 colon 104% and 105% | SNB-75 CNS 97.4% and 84.1% | SNB-19 CNS 104% and 102% | U251 CNS 113% and 104% | PC-3 prostate 105% and 96.7% | SK-MEL-5 melanoma 111% | UACC-62 melanoma 104% and 100% | LOX IMVI melanoma 96% | SK-MEL-28 melanoma 111% and 112%

CCOC(=O)NC(N)=O
inactive: HT29 colon 99.9% and 106% | SNB-75 CNS 84.3% and 87.6% | SNB-19 CNS 103% and 100% | U251 CNS 101% and 96.4% | PC-3 prostate 99.3% and 92.8% | SK-MEL-5 melanoma 101% | UACC-62 melanoma 103% | LOX IMVI melanoma 97.9% and 94.7% | SK-MEL-28 melanoma 112% and 108%

CCCC(=O)OCC(COC(=O)CCC)OC(=O)CCC
inactive: HT29 colon 102% | SNB-75 CNS 93.5% | SNB-19 CNS 97.6% | U251 CNS 88.3% | PC-3 prostate 85.4% | SK-MEL-5 melanoma 98.5% | UACC-62 melanoma 89.9% | LOX IMVI melanoma 101% | SK-MEL-28 melanoma 108%

COc1ccc(COC=O)cc1
inactive: HT29 colon 104% | SNB-75 CNS 102% | U251 CNS 100% | PC-3 prostate 99.9% | SK-MEL-5 melanoma 104% | UACC-62 melanoma 104% | SK-MEL-28 melanoma 111%

Cc1c(Cl)cc(Cl)c(N)c1Cl
inactive: HT29 colon 108% | SNB-75 CNS 91.2% | SNB-19 CNS 109% | U251 CNS 99.4% | PC-3 prostate 92.2% | SK-MEL-5 melanoma 106% | UACC-62 melanoma 105% | LOX IMVI melanoma 99% | SK-MEL-28 melanoma 110%

S=c1ccc2ccccc2[nH]1
inactive: HT29 colon 96% and 100% | SNB-75 CNS 94.9% and 85.8% | U251 CNS 96.7% and 98.1% | PC-3 prostate 86.3% and 96.4% | SK-MEL-5 melanoma 100% and 104% | UACC-62 melanoma 100% and 97.8% | LOX IMVI melanoma 102% and 103% | SK-MEL-28 melanoma 109% and 103%

O=COCCCc1ccccc1
inactive: HT29 colon 95.9% | SNB-75 CNS 109% | SNB-19 CNS 96.7% | U251 CNS 94.5% | PC-3 prostate 94.4% | SK-MEL-5 melanoma 98.2% | UACC-62 melanoma 88.7% | LOX IMVI melanoma 99% | SK-MEL-28 melanoma 108%

CCCC(=O)Oc1ccc(CC)cc1
inactive: HT29 colon 108% | SNB-75 CNS 88.8% | SNB-19 CNS 109% | U251 CNS 98.4% | PC-3 prostate 101% | SK-MEL-5 melanoma 106% | UACC-62 melanoma 105% | LOX IMVI melanoma 97.8% | SK-MEL-28 melanoma 117%

CCN(C)c1ccccc1
inactive: HT29 colon 103% | SNB-75 CNS 79.2% | SNB-19 CNS 106% | U251 CNS 99% | PC-3 prostate 95.8% | SK-MEL-5 melanoma 100% | UACC-62 melanoma 103% | LOX IMVI melanoma 98.4% | SK-MEL-28 melanoma 105%

S=c1nn[nH]n1C1CCCCC1
inactive: HT29 colon 116% | SNB-75 CNS 95.2% | SNB-19 CNS 111% | U251 CNS 102% | PC-3 prostate 101% | SK-MEL-5 melanoma 105% | UACC-62 melanoma 113% | LOX IMVI melanoma 111% | SK-MEL-28 melanoma 117%

COC(=O)c1nc(=S)[nH]c(C(=O)OC)c1C(=O)c1ccccc1
inactive: HT29 colon 109% | SNB-75 CNS 86.6% | SNB-19 CNS 102% | U251 CNS 105% | PC-3 prostate 91.2% | SK-MEL-5 melanoma 103% | UACC-62 melanoma 92.6% | LOX IMVI melanoma 94.2% | SK-MEL-28 melanoma 105%

CN(C)C(=S)N(C)C
inactive: HT29 colon 95.6% | SNB-75 CNS 86.3% | SNB-19 CNS 110% | U251 CNS 105% | PC-3 prostate 92.9% | SK-MEL-5 melanoma 108% | UACC-62 melanoma 108% | LOX IMVI melanoma 98.4% | SK-MEL-28 melanoma 118%

COc1ccc(CCl)c(C)c1OC
inactive: HT29 colon 102% | SNB-75 CNS 104% | SNB-19 CNS 107% | U251 CNS 97.6% | PC-3 prostate 94.2% | SK-MEL-5 melanoma 90.8% | UACC-62 melanoma 99.5% | SK-MEL-28 melanoma 109%

CN(C=O)c1ccccc1
inactive: HT29 colon 99.9% | SNB-75 CNS 80.6% | SNB-19 CNS 102% | U251 CNS 93.5% | PC-3 prostate 88.4% | SK-MEL-5 melanoma 94.5% | UACC-62 melanoma 88.7% | LOX IMVI melanoma 89.5% | SK-MEL-28 melanoma 109%

COC(=O)c1ccccc1Cl
inactive: HT29 colon 111% | SNB-75 CNS 96.6% | SNB-19 CNS 108% | U251 CNS 97.4% | PC-3 prostate 96.9% | SK-MEL-5 melanoma 103% | UACC-62 melanoma 104% | LOX IMVI melanoma 98.6% | SK-MEL-28 melanoma 115%

COc1ccc(C(=O)C(O)c2ccc(OC)cc2)cc1 (centres undefined)
inactive: HT29 colon 106% and 111% | SNB-75 CNS 98% and 94.1% | SNB-19 CNS 109% and 111% | U251 CNS 105% and 95.7% | PC-3 prostate 93.9% and 92.2% | SK-MEL-5 melanoma 105% | UACC-62 melanoma 100% and 105% | LOX IMVI melanoma 96.4% and 98.4% | SK-MEL-28 melanoma 114% and 109%
